PubChem BioAssay (NCATS)
Results filed as inconclusive are left out. Active and inactive are the calls of the source. Calls come from the whole dose curve; as a rule, active = well fitted curve in the direction sought with a large enough effect; inconclusive = small, poorly fitted or top-dose-only effect, or another doubt; inactive = no such curve, though single readings can be large; an effect the other way counts as inactive or inconclusive.

Columns and labels:
[1] = Cell Viability - LYMP2-003 (AID 965);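 note: cells exposed to compounds for 24 h before reading; nearly all actives have a fitted effect of over 50% in size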
In short: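 CellTiter-Glo luminescence (cellular ATP) after 24 h compound exposure at 37 C in complete medium; 2500 cells/well, 5 h settling beforehand. Concentration-response fitted to standard Hill equation for AC50. Tetraoctylammonium bromide served as positive control.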

[2] = Cell Viability - LYMP2-004 (AID 966); note: nearly all actives have a fitted effect of over 65% in size
In short: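 qHTS cytotoxicity: human lymphoblastoid line, 24 hr compound treatment, 37 C, complete medium. Viability read as cellular ATP via luciferase luminescence; tetraoctylammonium bromide served as positive control.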

[3] = Cell Viability - LYMP2-009 (AID 968); note: series mostly up to about 92 µM; nearly all actives have a fitted effect of over 55% in size
[4] = Cell Viability - LYMP2-011 (AID 969); note: nearly all actives have a fitted effect of over 60% in size
In short: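 In this qHTS cytotoxicity format, compounds are tested across concentrations on human lymphoblastoid cells in complete medium for 24 hours at 37 C. Viability is taken as cellular ATP measured by luciferase luminescence.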

[5] = Cell Viability - LYMP2-013 (AID 970); note: series mostly up to about 92 µM; nearly all actives have a fitted effect of over 55% in size
In short: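 Cytotoxicity is scored as a concentration-dependent drop in intracellular ATP in human lymphoblastoid cells after 24 hr compound exposure at 37 C. ATP is quantified by luciferase luminescence, and AC50 values come from Hill-equation modeling.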

[6] = Cell Viability - LYMP2-015 (AID 971); note: nearly all actives have a fitted effect of over 55% in size
In short: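 Cells are seeded at 2500 per well and incubated 5 hr at 37 C. Compounds are added across a concentration series for 24 hr at 37 C. CellTiter-Glo is added, and luminescence is read after 30 min at room temperature.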

[7] = Cell Viability - LYMP2-017 (AID 972); note: series mostly up to about 92 µM; nearly all actives have a fitted effect of over 55% in size
In short: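 Cytotoxicity is scored as a concentration-dependent drop in cellular ATP in a human lymphoblastoid line after 24 hr treatment at 37 C. Values are AC50s from Hill-equation modelling.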

[8] = Cell Viability - LYMP2-023 (AID 975)
In short: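 Steps: seed 2500 human lymphoblastoid cells per well, incubate 5 hr at 37 C, add compound for 24 hr at 37 C, add CellTiter-Glo, hold 30 min at room temperature, read luminescence. AC50 derived by Hill modelling.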

[9] = Cell Viability - LYMP2-025 (AID 976); note: series mostly up to about 92 µM
In short: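 Acute cytotoxicity is scored as a concentration-dependent fall in intracellular ATP, measured by luciferase luminescence, in human lymphoblastoid LYMP2-025 cells exposed to compound for 24 hours at 37 C. AC50 values come from standard Hill fits.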

[10] = Cell Viability - LYMP2-002 (AID 977); note: series mostly up to about 92 µM
In short: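 In this qHTS viability screen, 2500 human lymphoblastoid cells per well receive compound for 24 hr at 37 C, and luciferase-based ATP luminescence gives the viability signal. Tetraoctylammonium bromide serves as positive control.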

[11] = Cell Viability - LYMP2-006 (AID 978); note: series mostly up to about 92 µM; nearly all actives have a fitted effect of over 60% in size
In short: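 qHTS, 1536-well; 2500 cells/well, 5 hr 37 C; cpd 24 hr 37 C; CellTiter-Glo 30 min RT; luminescence. Tetraoctylammonium bromide pos. ctrl. AC50 via Hill eqn.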

[12] = Cell Viability - LYMP2-007 (AID 979);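 note: cells exposed to compound for 24 h before reading; nearly all actives have a fitted effect of over 60% in size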
In short: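 Cells are seeded at 2500 per well and rested 5 hr. Compounds are then added over a concentration series for 24 hr at 37 C. CellTiter-Glo is added for 30 min at room temperature before luminescence reading.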

[13] = Cell Viability - LYMP2-008 (AID 980); note: nearly all actives have a fitted effect of over 60% in size
In short: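 Cells seeded at 2500/well and rested 5 hr at 37 C; compounds added over a concentration range and incubated 24 hr at 37 C; CellTiter-Glo added, 30 min at room temperature; luminescence read and AC50 fitted with Hill model.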

[14] = Cell Viability - LYMP2-012 (AID 982)
Text: NIH Chemical Genomics Center [NCGC]
NIH Molecular Libraries Screening Centers Network [MLSCN]
National Institutes of Environmental Health Sciences [NIEHS]
National Toxicology Program [NTP]
We have developed a 1536-well cell-based assay for quantitative high throughput screening (qHTS) against a number of cell lines to determine in vitro cytotoxicity of small molecules. This particular assay uses a human lymphoblastoid cell line (LYMP2-012) purchased from Coriell Institute for Medical Research.
NCGC Assay Protocol Summary:
The CellTiter-Glo luminescent cell viability assay (Promega) is a homogeneous method to measure the number of viable cells in culture. The end point readout of this assay is based on quantitation of intracellular ATP, an indicator of metabolic activity, using the luciferase reaction. […]
Using the CellTiter-Glo luminescent cell viability assay, the amount of cellular ATP was measured in the lymphoblastoid cell line with complete culture medium following compound treatment for 24 hours. […] Library compounds were measured for their ability to cause acute toxicity in the cell line, as reflected by a decrease in intracellular ATP levels, in a concentration-dependent manner. […] AC50 values were determined from concentration-response data modeled with the standard Hill equation. […]
8. Detection; Luminescence; Viewlux plate reader […]

[15] = Cell Viability - LYMP2-014 (AID 983); note: series mostly up to about 92 µM; nearly all actives have a fitted effect of over 50% in size
In short: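 Cells are plated at 2500/well and left 5 hr at 37 C. Compounds are added across a concentration range and incubated 24 hr at 37 C in complete medium. CellTiter-Glo is added, and luminescence is read after 30 min at room temperature.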

[16] = Cell Viability - LYMP2-016 (AID 984); note: nearly all actives have a fitted effect of over 55% in size
In short: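 qHTS, 1536-well: 2500 LYMP2-016 cells/well, 5 hr 37 C, compound added, 24 hr 37 C, CellTiter-Glo 30 min RT, luminescence. Tetraoctylammonium bromide positive control. AC50 via Hill fit.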

[17] = Cell Viability - LYMP2-018 (AID 985); note: nearly all actives have a fitted effect of over 50% in size
In short: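 Seed 2500 lymphoblastoid cells per well, incubate 5 hr at 37 C, add compound and incubate 24 hr at 37 C, add CellTiter-Glo, wait 30 min at room temperature, then read luminescence.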

[18] = Cell Viability - LYMP2-020 (AID 986)
In short: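 Seed 2500 cells per well and incubate 5 hr at 37 C. Add compounds at a concentration series and incubate 24 hr at 37 C. Add CellTiter-Glo, wait 30 min at RT, read luminescence, and fit a Hill curve for AC50.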

[19] = Cell Viability - LYMP2-026 (AID 989); note: nearly all actives have a fitted effect of over 50% in size
In short: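 Cells are seeded at 2500 per well and held 5 hr at 37 C. Compounds are added in concentration series for 24 hr, then CellTiter-Glo reagent is applied and luminescence read.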

[20] = Cell Viability - LYMP1-002 - Assay at 24 hr (AID 993)
In short: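 Acute toxicity is measured as concentration-dependent loss of cellular ATP in a human lymphoblastoid line (Coriell LYMP1-002) after 24 h treatment in complete medium. ATP is quantified by luciferase luminescence and AC50 derived by Hill modelling.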

Measured: outcome

C[C@@H]1C[C@H]2[C@@H]3CCC4=CC(=O)C=C[C@]4(C)[C@@]3(F)[C@@H](O)C[C@]2(C)[C@@]1(O)C(=O)CO
inactive: [1] | [2] | [3] | [4] | [5] | [6] | [7] | [8] | [9] | [10] | [11] | [12] | [13] | [14] | [15] | [16] | [17] | [18] | [19] | [20]
